This is an account of results in PubChem BioAssay AID618 (Sanford-Burnham Center for Chemical Genomics, 2007).

Molecules are shown by their SMILES. The whole screen tested about 87,000 compounds, of which about 540 (0.62%) were called active. No rule for the calls is given here. What follows is part of a selection rich in actives, with near analogues and random picks from the rest. Entries with a potency or affinity are not part of this list.

This test can be described thus: MT1-MMP gene expression reporter suppression – cell-based, luciferase reporter, luminescence (AID 618).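 Also: actives suppress MT1-MMP promoter-driven transcription so potencies describe inhibitors.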 The settings on record: MT1-MMP promoter luciferase reporter cells.
On to `CN1/C(=C\C(=O)c2ccco2)C(C)(C)c2ccccc21`, for which the call was inactive. As for `COc1ccc(CCN(Cc2cc3cccc(C)c3[nH]c2=O)C(=O)NC2CCCCC2)cc1OC`, the entry is “inactive”. In the case of `COc1ccc2c(CSc3nc4nc(C)cc(C)n4n3)cc(=O)oc2c1`, the outcome was inactive. `CCOC(=O)CSc1nc(C)c2ccc(C)cc2n1`: the call was inactive. In the case of `O=C(CCC1CCCC1)Nc1ccc(OCC(=O)N2CCOCC2)cc1`, the result was inactive. As for `Cc1ccc(-c2cc(C(=O)N3CCCC3)no2)cc1`, the call was active. As for `COc1ccc(CCN(C(=O)c2ccccc2)C2=CC3CCC(C2)N3C)cc1OC` (stereo not given), the entry is “inactive”; as for `COc1ccc(NS(=O)(=O)c2cc(C)ccc2C)cc1`, “inactive”.

Take `C/C(=N\NC(=O)C1COc2ccccc2O1)c1cccs1` (stereo not given): the compound was called inactive. With `Cc1cccc2cc(CN(Cc3cccs3)C3(c4nnnn4C4CCCC4)CCCC3)c(=O)[nH]c12`, the outcome was inactive. For `COc1ccc(-c2c(C)n([O-])c3c([n+]2=O)CCCC3)cc1`, the outcome was inactive. Turning to `Cn1c(=NC(=O)CN2C(=O)C3CC=CCC3C2=O)sc2ccccc21` (stereo not given), the compound was called inactive. For `O=C(CC(=O)Nc1ccccn1)Nc1ccccn1`, the outcome was inactive. As for `O=C(CN1CCN(C(=O)c2ccco2)CC1)Nc1c2c(nc3c1CCC3)CCCC2`, the compound was classed as inactive.

As to `Cc1cccnc1NC(=O)C1CCN(S(=O)(=O)c2cccs2)CC1`, the call was inactive. As for `O=C(Nc1ccccc1)N1CCc2ccccc21`, the entry is “inactive”. Regarding `C=CCNC(=O)C1CCN(c2nc(C)cc(-c3ccccc3)n2)CC1`, the call was inactive. Take `O=C1/C(=C/c2ccccc2)CCCc2ccccc21`: the call was inactive. As for `CC(C)(C)c1ccc(C(O)CCCN2CCC(C(O)(c3ccccc3)c3ccccc3)CC2)cc1` (stereo not given), the entry is “active”; as for `Cc1cc(C)c2c(N)c(C(=O)NC3CC3)sc2n1`, “inactive”. As for `CCCOc1ccccc1C1CC(=O)Nc2cc3c(cc21)OCCO3` (stereo not given), the entry is “inactive”; as for `Cc1nc2ncnn2c(C)c1CCC(=O)Oc1ccccc1`, “inactive”; as for `CN1CCN(/C=N/c2sc3c(c2C#N)CCCCC3)CC1`, “inactive”. On to `O=C(O)CSCC(=O)Nc1ccccc1`, for which the compound was classed as inactive. As for `CCCC1=NCCn2cccc21`, the entry is “inactive”; as for `CCOC(=O)c1c(C)oc2c(F)c(F)c(F)c(F)c2c1=O`, “active”. `CCN(CC(O)Cn1c2ccccc2c2ccccc21)S(=O)(=O)c1ccc(C)cc1` (stereo not given): the outcome was inactive. In the case of `C=CCNc1ncnc2c1cnn2-c1ccc(Cl)cc1`, the compound was called inactive. Consider `CCOc1ccc(C2=Nn3c(nnc3-c3ccc(OC)cc3)SC2)cc1`, for which the result was inactive. As to `COc1ccc(-n2nnnc2SCC(=O)NCCc2ccc(OC)c(OC)c2)cc1`, the compound was classed as inactive.

Take `c1coc(CN2CN=C(Nc3nc4ccccc4s3)NC2)c1`: the compound was classed as inactive. With `COc1ccccc1NC(=O)CN1C(=O)NC(C)(C)C1=O`, the result was inactive.

In the case of `Cc1cc(C(=O)CN2C(=O)c3ccccc3C2=O)c(C)n1Cc1cccs1`, the outcome was inactive. With `Cc1ccc2nc(-c3ccccn3)oc2c1`, the result was inactive. As for `CS(=O)(=O)N(Cc1ccccc1)c1ccccc1C(=O)N1CCN(c2ccccc2)CC1`, the entry is “inactive”; as for `C=CCn1c(C)cc(C(=O)CSc2n[nH]c(N)n2)c1C`, “inactive”. As for `CS(=O)(=O)Nc1ccccc1C(=O)Nc1ccccc1Cl`, the entry is “inactive”.

On to `COc1ccc(N2CCN(C(=O)c3ccc(CS(=O)(=O)c4ccc(OC)cc4)o3)CC2)cc1`, for which the result was inactive. For the compound `COc1ccccc1N1CCN(c2nc(C)nc3c2oc2ccccc23)CC1`, the outcome was active.

As for `Oc1ccc(Nc2nc3ccccc3nc2Nc2ccc(O)cc2)cc1`, the compound was called inactive. In the case of `CCCC/C(O)=C1\C(=O)CC(C)(C)CC1=Nc1ccccc1OC`, the result was inactive.

Regarding `CC(C)=C1SC(N2CCN(Cc3ccccc3)CC2)=NC1=O`, the result was inactive.

Regarding `CC(=O)Nc1ccc(-c2cn3ccsc3n2)cc1`, the call was inactive. As for `COC(=O)[C@@]1(Cc2ccc(OC)cc2)[C@H]2c3cc(C(=O)N4CCCC4)n(CCF)c3C[C@H]2CN1C(=O)c1ccccc1`, the entry is “inactive”. As for `O=c1c2ccccc2nc2n1CCCCC2`, the entry is “inactive”; as for `O=C(Cn1cnc2ccccc2c1=O)OCC(=O)c1ccc2c(c1)OCCO2`, “inactive”; as for `O=C(CN1CC(c2ccccc2)CC1=O)OCc1ccccc1F` (stereo not given), “inactive”.

On to `O=C(Cn1nnc(-c2ccc(Cl)cc2)n1)NC1CCN(Cc2ccccc2)CC1`, for which the outcome was inactive. On to `O=C(Nc1nc2ccccc2s1)c1ccc(Cl)s1`, for which the call was inactive. Take `C=CCOC(=O)c1[nH]c2c(c1C)C(=O)CC(c1ccco1)C2` (stereo not given): the outcome was active. On to `Cc1cc(S(=O)(=O)Nc2ccc(N(C)C)cc2)c(C)s1`, for which the compound was called inactive. Turning to `CCN(CC)c1ccc(NC(=O)c2cnc3ccccn3c2=O)c(C)c1`, the compound was called inactive. As for `COc1ccc(OC)c(-n2c(-c3ccccc3)n[nH]c2=S)c1`, the outcome was inactive. Consider `CC1=CC(C)(C)N(C(=O)CN2C(=O)c3ccccc3C2=O)c2ccccc21`, for which the result was inactive.

Regarding `Cc1ccc(S(=O)(=O)NC(=O)Nc2c(C)n(C)n(-c3ccccc3)c2=O)cc1`, the call was inactive. Turning to `CCN1C(c2ccc(F)cc2)=CS/C1=C(\C#N)c1nnc2n1-c1ccccc1SC2`, the call was inactive. Consider `COC(=O)c1sc(NC(=O)COc2ccc(OC)cc2)nc1C`, for which the call was inactive. Turning to `CCOC(=O)CNC(=O)c1cn(CC(C)C)c(=O)c2cc(OC)c(OC)cc12`, the outcome was inactive. As to `Cc1cnc(C)c(N2CCC(C(=O)NC(C)c3cccs3)CC2)n1` (stereo not given), the outcome was inactive. `COc1cc(C)c(C(C)C)cc1S(=O)(=O)n1ccnc1`: the call was inactive. On to `Cc1c(C(=O)Nc2ccccn2)oc2ccccc12`, for which the compound was classed as inactive.

In the case of `O=C(C1CCCN(Cc2ccccc2)C1)N1CCCCC1` (stereo not given), the call was inactive. As for `Cc1ccccc1-c1nc2cc(N)ccc2o1`, the compound was called inactive. For the compound `Clc1ccc(-c2nnc(-c3ccccc3)o2)c(Cl)c1`, the result was inactive. Take `COc1ccc(-c2nn(C)c3sc(C(=O)NCc4ccco4)cc23)cc1OC`: the compound was classed as inactive. Take `COc1ccc(-c2nnn(CC(=O)NCc3ccccc3)n2)cc1OC`: the compound was classed as inactive.

With `O=C(Nc1ccc(N2CCOCC2)cc1)c1cnsn1`, the compound was called active. As for `O=C(CC(=O)c1cc(Cl)ccc1O)c1ccccc1`, the entry is “inactive”; as for `CC(C)Cc1ccc(S(=O)(=O)N2CCOCC2)cc1`, “inactive”. As to `Cc1nc2cc(NC(=O)N3c4ccccc4CC3C)ccc2n1C` (stereo not given), the result was active. As for `COc1ccc(CNC(=O)Nc2ccc(C)cc2)cc1`, the entry is “inactive”; as for `CCOC(=O)c1ccc(NC(=O)N2CCc3ccccc32)cc1`, “inactive”. As for `Cc1cc(C(=O)CSc2nc3ccccc3[nH]2)c(C)n1C`, the entry is “inactive”.

Regarding `Cc1ccc(C)c(C(=O)CC2(O)C(=O)Nc3ccccc32)c1` (stereo not given), the outcome was inactive. With `O=C(CSc1nnc(CNC(=O)c2cccs2)o1)NCCc1ccccc1`, the call was inactive. As for `O=C(CSC1=NCCS1)N1CCOCC1`, the outcome was inactive. On to `COC(=O)c1sc(NC(=O)c2cc3c(s2)CCCC3)nc1C`, for which the compound was classed as inactive. For `CCOc1ccc(C2=Nn3c(nnc3-c3ccccc3OC)SC2)cc1`, the compound was classed as active.

As to `CN1C=CC(=C2C(=O)c3ccccc3C2=O)C=C1`, the outcome was inactive.

In the case of `O=C1C/C(=C/NCc2ccccc2)C(=O)N1`, the result was inactive.

As to `CCc1ccc2oc(-c3ccc(N)cc3)nc2c1`, the outcome was active. As for `Cc1ccc(C)c(SCC(=O)OCC(=O)Nc2ccc(S(=O)(=O)N3CCOCC3)cc2)c1`, the entry is “inactive”; as for `Cc1c(C(=O)OCc2ccccc2)[nH]c2c1C(=O)CC(c1ccco1)C2` (stereo not given), “active”; as for `O=c1cc(CSc2nnnn2-c2ccccc2)nc2nc[nH]n12`, “inactive”. Turning to `CCOC(=O)c1[nH]c(C)c(C(=O)OCC(=O)N2CCc3ccccc32)c1C`, the compound was called inactive. As for `O=C(Nc1ccc2c(c1)OCCO2)C1CCCN(c2ncccn2)C1` (stereo not given), the entry is “active”; as for `CCC(C)n1c(SC(C)C#N)nc2ccccc2c1=O` (stereo not given), “inactive”; as for `Cc1ccc(C)c(NC(=O)CSc2nnc(-c3ccccc3)o2)c1`, “inactive”.

`O=C(CN1C(=O)C2C3C=CC(C3)C2C1=O)Nc1nc2ccccc2[nH]1` (stereo not given): the compound was called inactive.

Take `CC(C)c1ccc2oc(-c3cc(N)ccc3O)nc2c1`: the compound was classed as inactive. As for `O=C(N1CCOCC1)N1CCN(c2ccccn2)CC1`, the entry is “inactive”. For `CCCNC(=O)Cn1cnc2sc(C(=O)NCCN(CC)CC)c(C)c2c1=O`, the call was inactive.

In the case of `O=C(OCn1ncc(Br)c(Br)c1=O)c1c(F)cccc1F`, the result was active. As for `CCN(CC)c1ccc(NC(=O)CCCCCN2C(=O)c3ccccc3C2=O)cc1`, the entry is “inactive”; as for `CCOC(=O)CCn1c(=O)c2c(nc(Br)n2Cc2ccccc2)n(C)c1=O`, “inactive”. Regarding `CCOC(=O)C1CCCN(c2ncnc3c2[nH]c2cccc(OC)c23)C1` (stereo not given), the call was inactive. Take `O=C(c1cccs1)c1no[n+]([O-])c1C(=O)c1cccs1`: the call was active. For the compound `CCOC(=O)N1CCC(NC(=O)C2CCN(S(=O)(=O)N3CCC(C)CC3)CC2)CC1`, the outcome was inactive. On to `COC(=O)/C=c1/sc2nc3ccccc3n2c1=O`, for which the outcome was inactive.

Consider `CCCSc1nnc(Sc2nnnn2-c2ccccc2)s1`, for which the result was inactive.

In the case of `CC1=CC(C)(C)N(S(=O)(=O)c2ccc(C)cc2)c2ccccc21`, the call was active. As for `CCc1nnc2n1N=C(c1ccc(OC)cc1)CS2`, the entry is “inactive”; as for `CCCOC(=O)c1[nH]c2c(c1C)C(=O)CC(c1ccc(OC)c(OC)c1)C2` (stereo not given), “inactive”; as for `COc1cccc(-c2cn3nc(C)c(C)nc3n2)c1`, “inactive”. `O=C(CC1(O)C(=O)Nc2ccccc21)c1ccc(-n2cccc2)cc1` (stereo not given): the call was inactive.

For the compound `COc1ccc(OC)c(Nc2cc(C)nc3ccccc23)c1`, the result was inactive. For `COc1ccc(CCNc2nnc(Sc3nnnn3-c3ccccc3)s2)cc1OC`, the compound was classed as active. In the case of `COc1ccc2c(c1)sc1nc(-c3ccccc3)cn12`, the compound was called active. Regarding `Cc1ccc(-c2nnc(Nc3ccccc3)o2)cc1`, the call was active.

Consider `O=C(CNS(=O)(=O)c1ccccc1)NCc1ccccn1`, for which the compound was called inactive.

Turning to `CCc1ccc(-c2ccc(C(=O)O)cc2)nc1`, the outcome was inactive. Consider `COC(=O)c1cccc(NC(=O)c2cnoc2C)c1`, for which the outcome was inactive. As to `O=C(C1CCCN(Cc2ccccc2Br)C1)N1CCCCC1` (stereo not given), the outcome was inactive. `Cc1cc(C)n(CC(O)Cn2ccc3ccccc32)n1` (stereo not given): the compound was classed as inactive.

Turning to `CCN1C(=O)C(CC(=O)N2CCN(C(c3ccccc3)c3ccccc3)CC2)N(CC)C1=O` (stereo not given), the result was inactive.
